Screening data deposited in PubChem by National Center for Advancing Translational Sciences (NCATS).
This is a sample that favours compounds with a hit; in the whole collection about 1.1% have one here.
GALK inhibitor – blocks human galactokinase activity; P51570; Purified GALK, Kinase-Glo residual ATP luminescence; 270,000 compounds, 0.007% hits; AID 1868; Potency, µM (doses to about 57.5 µM), most hits filed as inhibitors
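ATP-depletion format; final 35 uM ATP, 100 uM D-galactose, 5 nM enzyme; pH 8.0 HEPES/Mg2+ buffer; 60 min RT; luminescence read 10 min after detection reagent.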
Integrin act MD – activators of alpha7 integrin expression for muscular dystrophy; Potency, µM (series often up to 38.3 µM), hits mostly activators; 350,000 compounds, 0.064% hits; alpha7betagal myoblasts, beta-gal FDG fluorescence, 48 h; further: nearly all actives have a fitted effect of over 60% in size
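alpha7betagal+/- myoblasts (passage 13, 250/well) treated 48 h at 37C with compounds at 1:260 dilution of DMSO stock. Lysed, then beta-galactosidase activity read as FDG fluorescence (ex 480/em 540) after 30 min, with pre-read for autofluorescence.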
PI4K2A inh – inhibitors of human PI4K2A | 420,000 compounds, 0.13% hits | purified PI4K2A, ADP-Glo luminescence, 1 h; hits give low values | activity change, negative = inhibition, % at 76.9 µM | Q9BTU6; in the data active means activity change below about -50%; inconclusive means mostly about -30% to -49%
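ADP-Glo luminescence measured ADP generated by PI4K2A enzyme (4 ug/mL before mixing) with 1.2 mM PI substrate (pre-mix) and 300 microM ATP (pre-mix). Tris pH7.5 buffer with MgCl2, Triton X-100; 1 h reaction at ambient temperature.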
rTrxR1 inhibitor – rat TrxR1 inhibition. Potency, µM (titrated, usually from 114 µM), usual class: inhibitors. recombinant rTrxR1, NADPH fluorescence consumption, selenite substrate. 390,000 compounds, 1% hits. AID 588453. O89049; further: nearly all actives have a fitted effect of over 65% in size
Target sequence (O89049 whole entry, looked up): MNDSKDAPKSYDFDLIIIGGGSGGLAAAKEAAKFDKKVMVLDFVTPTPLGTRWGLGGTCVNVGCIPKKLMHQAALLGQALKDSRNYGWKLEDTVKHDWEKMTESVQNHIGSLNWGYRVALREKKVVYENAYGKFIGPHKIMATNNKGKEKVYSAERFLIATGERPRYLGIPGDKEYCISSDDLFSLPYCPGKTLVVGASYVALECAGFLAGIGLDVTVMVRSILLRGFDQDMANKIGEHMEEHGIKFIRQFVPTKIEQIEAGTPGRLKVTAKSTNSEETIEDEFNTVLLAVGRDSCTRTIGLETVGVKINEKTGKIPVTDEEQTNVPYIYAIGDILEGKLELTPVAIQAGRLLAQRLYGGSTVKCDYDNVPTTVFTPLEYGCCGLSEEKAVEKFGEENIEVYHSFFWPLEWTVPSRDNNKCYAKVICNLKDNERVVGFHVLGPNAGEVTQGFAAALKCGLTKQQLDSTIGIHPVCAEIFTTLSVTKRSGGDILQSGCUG
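Rat TrxR1 (90 nM in the dispensed reagent) was pre-reduced with 400 uM NADPH for 5 min at room temperature, then incubated with compound for 15 min. After 400 uM selenite was added, NADPH fluorescence (Ex 340/Em 450 nm) was followed for 8 min.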
TrxR1 substrate – rat thioredoxin reductase 1 substrate activity; 390,000 compounds, 0.01% hits; Potency, µM (doses to about 114 µM); O89049; purified TrxR1 substrate turnover, NADPH consumption readout; AID 588456; further: nearly all actives have a fitted effect of over 50% in size
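Rat TrxR1, dispensed at 90 nM, was prereduced with 400 uM NADPH (final) for 5 min at ~22 deg C, then incubated with compound 15 min before 400 uM selenite. A first-read NADPH fluorescence drop versus no-compound background flagged substrates.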
LDHA inh – LDHA (human) enzyme inhibition; P00338; purified LDHA, NADH/diaphorase-resazurin fluorescence; hits give low values; AID 1347041; 480,000 compounds, 0.15% hits; activity change, % (values are at about 110 or 230 µM); in the data active means activity change below about -30%; inconclusive means mostly about -25% to -30%
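LDH5 2 nM; NADH 0.06 mM, pyruvate 0.2 mM; 200 mM Tris pH 7.4, EDTA, Tween-20; 5 min RT. Detection: diaphorase 0.133 mg/mL + resazurin 37 µM, fluorescence ex540/em590 at 0 and 20 min; normalized to enzyme-free and DMSO wells.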
Numbers stand for hits; – = inactive; ? = inconclusive; · = no result given; [ ] = another dose, or the depositor's remark. Unless noted, the call rests on the fitted dose curve; in most records, active means well fitted curve in the direction sought with a large enough effect; inconclusive means small, poorly fitted or top-dose-only effect, or another doubt; inactive means no such curve, though single readings can be large; an effect the other way counts as inactive or inconclusive.

SMILES	GALK inhibitor	Integrin act MD	PI4K2A inh	rTrxR1 inhibitor	TrxR1 substrate	LDHA inh
CC(C)(C)OC(=O)NCCC(=O)Oc1ccc2ccc(=O)oc2c1	–	–	–	50µM	–	–
C[C@@H]1CN([C@@H](C)CO)C(=O)CCCn2nncc2CO[C@H]1CN(C)C	·	–	–	·	·	–
c1ccc(CN2CCN(C(c3ccccc3)c3ccccc3)CC2)cc1	–	–	–	–	–	–
COc1ccc(NC(=O)N(C)C[C@@H]2Oc3cc(Br)ccc3S(=O)(=O)N([C@H](C)CO)C[C@H]2C)cc1	·	–	–	·	·	-35
O=C1CCCC2=C1C(c1cc(Cl)c(O)c(Cl)c1)C1=C(CCCC1=O)O2	·	·	·	·	·	–
CC1C/C(=C\c2cccnc2)C(=O)/C(=C/c2cccnc2)C1 (stereo unspecified)	–	–	–	50µM	–	–
CC(=O)C1=C(S(=O)(=O)c2ccc(C)cc2)CS(=O)(=O)C1	–	–	–	1.26µM	–	–
C=CCNc1nnc(SC2CC(=O)N(c3ccc(OC)cc3)C2=O)s1 (stereo unspecified)	–	–	–	4µM	–	–
NC(=O)c1c(N)sc2c1CCC2	–	–	–	50.1µM	–	–
O=S(=O)(NCCCn1ccc2ccccc21)c1cccc(F)c1	·	·	·	·	·	–
O=[N+]([O-])c1ccc(Sc2cccc[n+]2[O-])c2nonc12	–	–	?	1.6µM	–	–
O=C(Nc1cccc(NC(=O)c2ccc(-c3ccc(Br)cc3)o2)c1)c1ccco1	–	–	–	79µM	–	–
COc1cc(/C=C2\C(=O)ON=C2c2ccccc2)cc(OC)c1OC	–	–	–	18µM	–	-36
Cc1cc(NC(=O)COc2ccccc2C(=O)c2cc(C#N)c(=O)n(C(C)C)c2)ccc1N1CCCC1	·	·	·	·	·	–
Cc1cccc(-c2nnc(SCCC(=O)O)o2)c1	·	·	-59.7	–	–[11.4 µM]	–
O=C(CNC(=O)OCc1ccccc1)Oc1ccc2ccc(=O)oc2c1	·	–	–	25µM	–	–
O=C(COc1ccccc1Cl)NCc1ccco1	–	–	–	–	–[0.457 µM]	–
CSc1nc(N(C)CCO)c2sc3nc(-c4ccco4)c4c(c3c2n1)CCC4	–	–	?	7.1µM	–	–
CC(C)c1ccc2oc(=O)cc(CN3CCN(CCO)CC3)c2c1	·	·	·	·	·	–
COc1ccc(NC(=O)c2cc(-c3ccc(C)o3)nc3ccccc23)cc1OC	–	–	–	28.2µM	–	–
CCN(CC1CCCO1)C(=O)/C=C/c1ccc(C#N)cc1 (stereo unspecified)	·	·	·	·	·	–
CCOc1ccc(-c2ccc(SCC(=O)Nc3nnc(CC)s3)nn2)cc1	–	–	–	–	–	–
COCCNc1nc(-c2[nH]c(C)c(C(=O)OC)c2C)cs1	·	·	·	·	·	–
COc1ccc(C)cc1NC(=O)CNC(=O)NOCc1ccccc1	·	·	·	·	·	–
O=C(COc1ncnc2ccc(Br)cc12)NCc1ccccc1	·	·	·	·	·	–
SMILES	GALK inhibitor	Integrin act MD	PI4K2A inh	rTrxR1 inhibitor	TrxR1 substrate	LDHA inh
CC(C)OC(=O)c1nn2c(C(F)(F)F)cc(-c3ccc(Br)o3)nc2c1Br	–	–	–	25.1µM	–	–
Nc1cc(C(=O)O)c(N)c2c1C(=O)c1ccccc1C2=O	–	–	-55	–	–	–
O=C(Nc1cccc(-c2nc3c(s2)CCCC3)c1)C1CC1	·	·	·	·	·	–
CCOC(=O)c1c(-c2ccc(C)o2)csc1NC(=O)CSc1nncs1	–	–	–	2.2µM	–	–
C[n+]1cccc(/C=N/Nc2nc(Cl)c(C#N)c(Cl)c2Cl)c1	–	–	–	50.1µM	–	–
COc1ccc(C(C[N+](=O)[O-])c2c(-c3ccccc3)cc3ccccn23)cc1OC (stereo unspecified)	–	–	–	15.8µM	–	–
COc1ccc(-c2cc3nc(C)cc(-c4ccc(OC)cc4)n3n2)cc1	–	–	–	–	–	–
